# Results published in PubChem BioAssay.
# Calls of active or inactive are those of the source.
# Tests used:
# [1] = system: Plasmodium falciparum Sir2 (PF13_0152, Sir2A); assay: Plasmodium falciparum Sir2A binding compounds – biochemical, small-molecule microarray, 635 nm fluorescence, primary screen (AID 1098); settings: fluorescence 635 nm, higher = more signal;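 further: score merges spot fluorescence intensity with its signal-to-noise ratio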
# [2] = probe aDKK1 binding to arrayed compounds – biochemical, biotinylated probe, 635/667 nm fluorescence, primary screen (AID 1099); settings: small-molecule microarray, higher = more signal;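 further: score merges 667nm spot fluorescence with signal to noise across triplicate slides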
# [3] = probe aCHRDL2 binding to arrayed compounds – biochemical, biotinylated probe, 635/667 nm fluorescence, primary screen (AID 1100); settings: small-molecule microarray, higher = more signal
# [4] = change in splice reporter luminescence, either direction, cell-based, HEK293, spliceosome inhibition project, primary screen (AID 1101); settings: HEK293 splicing luciferase reporter, 24 h, higher = more signal, called active from +8 up or from −8 down;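 further: HEK293 cells carrying a splicing-competent luciferase reporter gene; test concentration not given here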
# [5] = molecular target: Fibroblast growth factor 10 (Homo sapiens) (UniProt O15520); assay: compounds binding fibroblast growth factor 10 – biochemical, small-molecule microarray, 635 nm fluorescence, primary screen (AID 1102); settings: FGF10 binding, fluorescence 635 nm, higher = more signal
# Sequence of Fibroblast growth factor 10 (Homo sapiens) (O15520 whole entry, looked up): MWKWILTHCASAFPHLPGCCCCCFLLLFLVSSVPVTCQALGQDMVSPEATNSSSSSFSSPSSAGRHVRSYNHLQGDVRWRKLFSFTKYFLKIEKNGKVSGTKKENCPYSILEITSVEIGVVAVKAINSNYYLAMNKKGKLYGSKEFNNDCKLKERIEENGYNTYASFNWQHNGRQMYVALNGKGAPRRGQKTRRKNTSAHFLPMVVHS
# [6] = system: glycogen synthase kinase-3 (GSK3A per assay name; protocol says GSK3B); assay: compounds binding glycogen synthase kinase-3 – biochemical, small-molecule microarray, 635 nm fluorescence, GSK3A, primary screen (AID 1103); settings: fluorescence 635 nm, higher = more signal; further: the record names both GSK3A and GSK3B
# [7] = molecular target: Epidermal growth factor receptor (Homo sapiens) (UniProt P00533); assay: compounds binding epidermal growth factor receptor – biochemical, small-molecule microarray, 635 nm fluorescence, primary screen (AID 1104); settings: EGFR binding, higher = more signal;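 further: score merges 667 nm emission intensity with spot signal to noise over triplicate slides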
# Sequence of Epidermal growth factor receptor (Homo sapiens) (P00533 whole entry, looked up): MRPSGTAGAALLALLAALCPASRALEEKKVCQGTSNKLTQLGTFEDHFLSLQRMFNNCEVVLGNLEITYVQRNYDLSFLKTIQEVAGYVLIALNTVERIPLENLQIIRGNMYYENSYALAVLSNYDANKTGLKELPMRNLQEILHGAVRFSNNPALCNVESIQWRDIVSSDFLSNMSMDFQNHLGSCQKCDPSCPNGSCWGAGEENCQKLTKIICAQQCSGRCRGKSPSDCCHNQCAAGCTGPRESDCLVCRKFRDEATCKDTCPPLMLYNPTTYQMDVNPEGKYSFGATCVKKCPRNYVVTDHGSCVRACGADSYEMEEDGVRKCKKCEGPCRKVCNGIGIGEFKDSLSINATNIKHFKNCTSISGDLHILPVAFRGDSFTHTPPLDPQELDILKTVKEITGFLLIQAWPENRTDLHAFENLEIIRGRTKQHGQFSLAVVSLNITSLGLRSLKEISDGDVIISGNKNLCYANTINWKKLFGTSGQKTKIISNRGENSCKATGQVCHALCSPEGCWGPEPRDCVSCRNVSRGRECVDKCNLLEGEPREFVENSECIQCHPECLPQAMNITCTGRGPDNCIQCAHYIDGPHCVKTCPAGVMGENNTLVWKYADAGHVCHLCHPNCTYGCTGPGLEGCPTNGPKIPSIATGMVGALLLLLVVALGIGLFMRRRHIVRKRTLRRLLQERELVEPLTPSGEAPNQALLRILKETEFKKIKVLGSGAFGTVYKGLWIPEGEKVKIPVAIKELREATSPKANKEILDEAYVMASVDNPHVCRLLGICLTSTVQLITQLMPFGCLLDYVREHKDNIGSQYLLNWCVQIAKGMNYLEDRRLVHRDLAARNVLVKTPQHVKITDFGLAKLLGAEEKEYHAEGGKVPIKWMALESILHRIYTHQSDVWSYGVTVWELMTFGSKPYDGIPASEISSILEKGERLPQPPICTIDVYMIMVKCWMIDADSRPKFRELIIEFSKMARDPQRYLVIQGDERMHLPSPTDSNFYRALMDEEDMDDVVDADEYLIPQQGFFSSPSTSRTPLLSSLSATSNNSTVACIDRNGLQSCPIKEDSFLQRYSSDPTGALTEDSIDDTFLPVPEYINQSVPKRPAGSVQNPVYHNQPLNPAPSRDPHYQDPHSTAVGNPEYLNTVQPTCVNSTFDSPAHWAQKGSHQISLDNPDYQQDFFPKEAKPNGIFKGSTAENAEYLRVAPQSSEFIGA
# [8] = molecular target: Follistatin-related protein 3 (Homo sapiens) (UniProt O95633); assay: compounds binding follistatin-related protein 3 – biochemical, small-molecule microarray, 635 nm fluorescence, primary screen (AID 1105); settings: FSTL3 binding, higher = more signal;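 further: score merges emission near 667 nm and signal to noise per printed spot across three slides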
# Sequence of Follistatin-related protein 3 (Homo sapiens) (O95633 whole entry, looked up): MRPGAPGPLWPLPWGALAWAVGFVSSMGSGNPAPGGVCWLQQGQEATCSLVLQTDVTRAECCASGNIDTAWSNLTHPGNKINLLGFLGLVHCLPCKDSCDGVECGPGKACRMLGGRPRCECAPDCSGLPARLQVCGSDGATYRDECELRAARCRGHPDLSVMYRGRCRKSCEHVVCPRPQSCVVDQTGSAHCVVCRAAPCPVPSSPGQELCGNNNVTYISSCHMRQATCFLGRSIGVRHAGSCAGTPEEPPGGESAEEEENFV
# [9] = molecular target: Dickkopf-related protein 1 (Homo sapiens) (UniProt O94907); assay: small molecules binding DKK1 protein – biochemical, small-molecule microarray, 635 nm fluorescence scan, primary screen (AID 1106); settings: higher = more signal;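 further: score merges emission near 667 nm with signal to noise over three replicate slides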
# Sequence of Dickkopf-related protein 1 (Homo sapiens) (O94907 whole entry, looked up): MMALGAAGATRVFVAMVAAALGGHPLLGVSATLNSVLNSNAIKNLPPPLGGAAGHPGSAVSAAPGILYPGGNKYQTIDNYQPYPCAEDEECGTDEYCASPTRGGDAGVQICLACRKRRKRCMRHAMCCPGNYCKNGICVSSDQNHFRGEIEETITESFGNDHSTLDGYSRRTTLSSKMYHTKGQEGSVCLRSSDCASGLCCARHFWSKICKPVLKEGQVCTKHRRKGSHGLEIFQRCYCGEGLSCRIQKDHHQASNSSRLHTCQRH
# [10] = system: Inhibin beta A chain (activin A); assay: small molecules binding activin A – biochemical, small-molecule microarray, 635 nm fluorescence scan, primary screen (AID 1107); settings: INHBA, higher = more signal;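 further: mouse activin A protein probed at 4.33 µg/mL on printed slides; score merges bound-protein fluorescence near 667 nm with spot signal-to-noise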
# [11] = system: Human papillomavirus type 1a protein E7 (residues 44-93); assay: small molecules binding HPV E7 44-93 – biochemical, small-molecule microarray, residues 44-93, 635 nm fluorescence, primary screen (AID 1108); settings: fluorescence 635 nm, higher = more signal;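 further: E7 fragment applied at 1 µg/mL in TBST for 1 h at 4 C; score combines spot fluorescence with its signal to noise ratio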
# [12] = hepatitis C replication reporter changes, two-sided – Huh7 cells, luciferase reporter, HCV replication inhibitor project, primary screen (AID 1109); settings: Huh7 HCV replicon luciferase reporter, 48 h; higher = more signal;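 further: huh7 hepatoma cells harbouring a luciferase neomycin HCV replicon reporter; luciferase luminescence as measure of HCV replicon replication; test concentration not given here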
# [13] = molecular target: Left-right determination factor 2 (Homo sapiens) (UniProt O00292); assay: small molecules binding LEFTY2 protein – biochemical, small-molecule microarray, 635 nm fluorescence scan, primary screen (AID 1110); settings: higher = more signal
# Sequence of Left-right determination factor 2 (Homo sapiens) (O00292 whole entry, looked up): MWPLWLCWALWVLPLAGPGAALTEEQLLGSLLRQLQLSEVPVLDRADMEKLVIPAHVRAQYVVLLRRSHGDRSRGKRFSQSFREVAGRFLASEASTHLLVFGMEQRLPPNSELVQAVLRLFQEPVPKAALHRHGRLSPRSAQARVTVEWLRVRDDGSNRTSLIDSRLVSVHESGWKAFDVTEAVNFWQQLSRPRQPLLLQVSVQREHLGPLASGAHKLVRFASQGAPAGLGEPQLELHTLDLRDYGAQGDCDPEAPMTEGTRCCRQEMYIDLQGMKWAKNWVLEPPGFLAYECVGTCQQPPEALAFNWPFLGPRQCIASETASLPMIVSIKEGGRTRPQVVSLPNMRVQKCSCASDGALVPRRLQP
# [14] = molecular target: Calmodulin-1 (Homo sapiens) (UniProt P0DP23); assay: small molecules binding calmodulin-1 with EGTA – biochemical, small-molecule microarray, Cy5-labelled CALM1, profiling panel (AID 1111); settings: Cy5-CALM1 binding fluorescence, higher = more signal;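 further: labelled calmodulin applied in Tris saline Tween buffer holding calcium plus EGTA and DTT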
# [15] = molecular target: Calmodulin-1 (Homo sapiens) (UniProt P0DP23); assay: small molecules binding Ca-loaded calmodulin-1 – biochemical, small-molecule microarray, Cy5-labelled CALM1, plus calcium, artefact control for SMM control-protein annotation, profiling panel (AID 1112); settings: Cy5-CALM1 binding fluorescence, higher = more signal;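 further: score merges spot fluorescence with signal to noise from triplicate slides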
# [16] = probe aWnt5a binding to arrayed compounds – biochemical, biotinylated probe, 635/667 nm fluorescence, primary screen (AID 1113); settings: small-molecule microarray, higher = more signal;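 further: score merges 667 nm fluorescence intensity with signal-to-noise per printed feature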
# [17] = probe aShh binding to arrayed compounds – biochemical, biotinylated probe, 635/667 nm fluorescence, primary screen (AID 1114); settings: small-molecule microarray, higher = more signal;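 further: probe is biotin-labelled aShh protein from a stem cell growth factor screen; measures binding of labelled protein to compounds printed on the slide; score merges feature fluorescence at 667 nm with signal-to-noise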
# [18] = probe aNog binding to arrayed compounds – biochemical, biotinylated probe, 635/667 nm fluorescence, primary screen (AID 1115); settings: small-molecule microarray, higher = more signal;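 further: probe is biotinylated aNog protein used at 0.15 µg/mL for 1 h at 4 C; z-score combines 667 nm fluorescence of each spot with its signal to noise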
# [19] = molecular target: Torsin-1A-interacting protein 1 (Homo sapiens) (UniProt Q5JTV8); assay: compound microarray binding of lysate hLAP1 – cell lysate, small-molecule microarray, COS7 lysate, 635/667 nm fluorescence, primary screen (AID 1116); settings: 635 nm fluorescence, higher = more signal
# Sequence of Torsin-1A-interacting protein 1 (Homo sapiens) (Q5JTV8 whole entry, looked up): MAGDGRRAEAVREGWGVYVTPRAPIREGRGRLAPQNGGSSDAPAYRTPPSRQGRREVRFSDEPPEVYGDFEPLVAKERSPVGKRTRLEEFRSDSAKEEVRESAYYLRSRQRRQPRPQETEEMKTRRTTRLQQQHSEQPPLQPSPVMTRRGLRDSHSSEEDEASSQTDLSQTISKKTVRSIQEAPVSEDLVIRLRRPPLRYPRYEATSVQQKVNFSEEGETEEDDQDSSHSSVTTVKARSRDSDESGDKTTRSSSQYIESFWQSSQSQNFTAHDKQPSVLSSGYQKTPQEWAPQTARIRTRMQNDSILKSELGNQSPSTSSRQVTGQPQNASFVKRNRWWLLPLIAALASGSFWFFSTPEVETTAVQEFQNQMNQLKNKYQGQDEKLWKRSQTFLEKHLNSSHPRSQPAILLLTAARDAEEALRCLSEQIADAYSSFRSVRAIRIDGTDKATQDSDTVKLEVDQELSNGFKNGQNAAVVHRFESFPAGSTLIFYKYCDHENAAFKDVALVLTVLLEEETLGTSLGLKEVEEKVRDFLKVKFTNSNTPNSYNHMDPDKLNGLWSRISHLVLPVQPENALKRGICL
# [20] = molecular target: Alpha-bungarotoxin (Bungarus multicinctus) (UniProt P60615); assay: compounds binding labelled alpha-BTX control protein – biochemical, small-molecule microarray, Alexa647 label, 635/667 nm fluorescence, artefact control for SMM control protein annotation, profiling panel (AID 1117); settings: alpha-BTX-A647 binding fluorescence, higher = more signal
# Sequence of Alpha-bungarotoxin (Bungarus multicinctus) (P60615 whole entry, looked up): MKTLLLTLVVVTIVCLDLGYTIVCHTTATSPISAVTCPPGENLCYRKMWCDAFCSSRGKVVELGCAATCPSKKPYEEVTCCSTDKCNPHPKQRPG
Structure (SMILES),composite z-score [1],composite z-score [2],composite z-score [3],z-score [4],composite z-score [5],composite z-score [6],composite z-score [7],composite z-score [8],composite z-score [9],composite z-score [10],composite z-score [11],z-score [12],composite z-score [13],composite z-score [14],composite z-score [15],composite z-score [16],composite z-score [17],composite z-score [18],composite z-score [19],composite z-score [20]
C=CCNC(=O)[C@@H]1[C@H]2C(=O)O[C@H](c3ccccc3)[C@H](c3ccccc3)N2[C@H](c2ccc(OCCO)cc2)[C@@]12C(=O)N(C(=O)OCCOC)c1ccc(C#CC3=CCCCC3)cc12,1.11,0.331,-0.112,-0.57 (inactive),0.957,1.28,0.552,1.06,0.44,0.726,1.34,-1.68,0.509,1.66,0.283,-0.0051,0.13,-0.375,0.642,0.84
Cc1ccc(C(C)CC(O)C2C=CC3C(=O)N(c4ccccc4)C(=O)C3N2Nc2ccc(C(C)C)cc2)o1 (stereo not given),0.938,1.14,1.37,1.46 (inactive),0.545,0.777,0.17,0.679,-0.252,1.13,1.33,1.02,-0.0337,2.35,1.01,0.14,-0.043,0.0485,0.801,1.64
CCN(CC)c1ccc(N2CC=CC34O[C@@H]5/C=C\CCC(C)OC(=O)C5[C@H]3C(=O)N(CCO)[C@@H]4C2=O)cc1 (stereo not given in full),0.752,-0.18,0.477,0.00168 (inactive),-0.736,-0.565,-0.968,-0.421,-0.771,0.907,1.14,-1.35,-1.05,-0.653,-0.897,-0.148,0.147,-0.0503,2.67,-0.699
CC(=O)n1cc(C(O)C2C=CC3C(=O)N(Cc4ccccc4)C(=O)C3N2n2cnnc2)c2ccccc21 (stereo not given),1.17,-0.0358,0.205,0.108 (inactive),-0.167,-0.243,-0.0707,0.19,0.12,0.713,-0.179,-1.49,0.0796,0.416,-0.568,-0.0721,-0.0626,-0.305,0.463,1.09
CCOC(=O)C[C@H]1[C@H](OC(=O)c2ccc(-c3ccccc3)cc2)[C@@H](NC(=O)c2ccc3ccccc3n2)c2cc(OCCCO)ccc2N1C(=O)c1ccccc1,0.418,0.048,0.475,0.0748 (inactive),0.785,0.653,0.143,1.09,0.216,0.407,1.33,-1.1,0.479,0.992,0.389,-0.0606,-0.0904,-0.302,0.574,0.452
C=CCC(OC(C)=O)[C@@H]1[C@@H](N(Cc2ccc(-c3ccccc3)cc2)C(=O)c2cccc3ccccc23)c2cc(OCCCO)ccc2N1C(=O)Cc1ccc2ccccc2c1 (stereo not given in full),-0.417,0.122,0.425,-0.862 (inactive),0.0665,-0.202,-0.062,-0.0827,-0.169,0.796,-0.106,-0.374,-0.304,-0.29,0.842,-0.108,-0.243,-0.225,0.0247,0.528
COc1cc2c(cc1O)C(C)N(Cc1cc3c(cc1Br)OCO3)CC2 (stereo not given),1,0.623,0.749,-0.363 (inactive),-0.0175,-1.11,-0.277,-0.475,-0.165,0.561,-1.15,-0.0195,-0.407,0.0966,0.201,-0.0944,-0.338,-0.252,0.208,-0.0712
C=CCOC(=O)[C@H]1[C@@H]2C(=O)O[C@@H](c3ccccc3)[C@@H](c3ccccc3)N2[C@@H](c2ccc(OCCOC(=O)[C@H]3C[C@H]4C(=O)N[C@@H](Cc5ccccc5)C(=O)N4[C@H]3c3ccc(O)cc3)cc2)[C@]12C(=O)Nc1ccc(I)cc12,1.34,-0.188,-0.485,0.354 (inactive),1.26,0.98,0.625,1.46,1.27,0.0385,1.39,-1.41,0.537,0.43,0.0144,0.0169,-0.333,-0.174,0.791,0.897
COC(=O)[C@@]1(Cc2ccc(OC)cc2)[C@H]2c3cc(C(=O)N4CCCC4)n(CCc4cc5ccccc5[nH]4)c3C[C@H]2CN1C(=O)c1ccccc1,1.52,1.64,1.43,0.0555 (inactive),0.893,0.591,0.124,1.2,-0.281,0.881,1.41,-1.85,-0.239,2.44,0.913,0.239,-0.19,2.21,2.4,1.21
CC[C@H]1C2=C3C(CC[C@H]4C(OCc5ccc(F)cc5C(F)(F)F)OC[C@](C)([C@@H]34)N(C(=O)OC(C)(C)C)C2)C2COC(=O)OCC21 (stereo not given in full),0.282,0.817,1.12,-0.499 (inactive),-0.0217,0.737,0.128,0.719,-1.02,1.06,1.34,-2.1,-0.532,2.48,0.911,-0.0297,0.246,-0.712,0.713,0.347
CN1C2C=C(CCCO)C(C3C(=O)N(C(N)=O)C(=O)C32)C1c1cccs1 (stereo not given),-0.254,1.3,0.492,0.359 (inactive),1.12,0.386,-0.259,-0.173,1.45,0.418,0.261,-0.364,0.362,-0.555,-0.328,0.535,-0.138,-0.0987,0.377,0.378
